Compound activity from PubChem BioAssay.
Rv3671c protease = Rv3671c (M. tuberculosis) protease inhibition | inhibition, % at 5.96 µM | 320,000 compounds, 0.048% hits; in the data active = inhibition above about 38%;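 also: extracellular domain of Rv3671c used as enzyme; 0% = enzyme with DMSO and 100% = no enzyme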
Mtb betalactam = beta-lactam sensitization of Mtb H37Rv. M. tuberculosis H37Rv growth with meropenem, percent inhibition. inhibition, % at 25 µM. 330,000 compounds, 0.27% hits. AID 434955; call rule not given here;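 also: growth measured after seven days incubation then overnight dye step; 0% = bacteria only wells and 100% = bacteria with antibiotic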
GDH-TPI counter-1 = GDH-TPI coupled enzyme inhibition counter-screen; GDH-TPI coupled enzyme counterscreen, NADH absorbance; inhibition, % at 4.8 µM; 360,000 compounds, 1.2% hits; in the data active = inhibition above about 30%;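 also: 0% = DMSO wells and 100% = wells lacking the enzyme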
Mtb UGM inh = blocks M. tuberculosis UGM enzyme. P9WIQ1. purified UGM, fluorescence polarization probe displacement. inhibition, % at 10 µM. 320,000 compounds, 0.06% hits. AID 504406; in the data active = inhibition above about 10%, passing the limit was not always enough
Target sequence (P9WIQ1 whole entry, looked up): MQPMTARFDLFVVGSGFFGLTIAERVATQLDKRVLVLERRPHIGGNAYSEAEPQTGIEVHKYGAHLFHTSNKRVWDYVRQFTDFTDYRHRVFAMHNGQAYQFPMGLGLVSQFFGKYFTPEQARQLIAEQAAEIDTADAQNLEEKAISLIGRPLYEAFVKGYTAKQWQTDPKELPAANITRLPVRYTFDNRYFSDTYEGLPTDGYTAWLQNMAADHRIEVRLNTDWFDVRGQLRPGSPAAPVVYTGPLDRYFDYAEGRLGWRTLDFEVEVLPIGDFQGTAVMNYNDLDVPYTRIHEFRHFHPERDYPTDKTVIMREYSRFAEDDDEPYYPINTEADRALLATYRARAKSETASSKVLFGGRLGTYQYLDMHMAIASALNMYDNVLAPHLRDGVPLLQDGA
RecA splice inh = inhibitors of M. tuberculosis RecA intein splicing | P9WHJ3 | cell-free RecA intein splicing, fluorescence | inhibition, % (test concentration not listed) | 290,000 compounds, 0.75% hits; in the data active = inhibition above about 30%;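 also: 0% = vehicle wells and 100% = reference inhibitor control wells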
FBA Mtb inh = inhibits M. tuberculosis FBA enzyme. P9WQA3. purified M. tuberculosis FBA, fluorescence read-out. inhibition, % at 1 µM. 360,000 compounds, 2.3% hits. AID 588726;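 also: 0% = vehicle and 100% = reference inhibitor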
Mtb FBA inh conf = Mtb FBA inhibition, confirmed. purified M. tuberculosis FBA, fluorescence read-out. shares compounds with FBA Mtb inh. inhibition, % at 1 µM. 5,600 compounds, 78% hits;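 also: 0% = vehicle wells and 100% = reference inhibitor wells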
GDH-TPI counter-2 = GDH-TPI inhibition counter-screen for FBA inhibitors. inhibition, % at 1 µM. 5,600 compounds, 81% hits. GDH-TPI coupled enzyme counterscreen, fluorescence. shares compounds with FBA Mtb inh. AID 652141; in the data active = inhibition above about 10%
* = called active by the depositor; i = inactive; ? = inconclusive; · = no result given; + = active, no number. A selection: hits, their analogues and other compounds. The true share with any hit is near 4%. Rule as the data show it, unless noted: active = inhibition above about 27%; inactive = the rest.

SMILES | Rv3671c protease | Mtb betalactam | GDH-TPI counter-1 | Mtb UGM inh | RecA splice inh | FBA Mtb inh | Mtb FBA inh conf | GDH-TPI counter-2
COC(=O)C(C)Oc1ccc(-c2nccc(-c3ccccn3)n2)cc1 (centres undefined) | -9 | 97 | 3 | 0 | 4 | 110* | 68* | 60*
COc1ccc(/C=C/C(=O)N2CCOCC2)cc1OC | -4 | -1 | 21 | -2 | 0 | 5 | · | ·
O=S(=O)(CCN1CCN(c2ccccc2O)CC1)c1cc(Cl)ccc1Cl | · | · | -4 | · | · | -2 | · | ·
CC1(C)CC(=O)C2=C(C1)NC(Nc1nc3ccccc3o1)=NC21CCCC1 | 7 | -7 | 5 | -3 | 0 | -5 | · | ·
COc1ccc(-c2cc(C(=O)N(C)CC(=O)Nc3cccc(F)c3)c3ccccc3n2)cc1 | -15 | -2 | 7 | -1 | 0 | 54* | 115* | 83*
O=c1cc(-c2ccccc2)nc2cc(-c3ccc(F)cc3)[nH]n12 | -2 | 1 | 3 | 0 | 1 | 44* | 0 | -3
COc1ccccc1NC(=O)CS(=O)(=O)c1cn(CC(=O)N2CCCC2)c2ccccc12 | -4 | 10 | 7 | 0 | 3 | 1 | · | ·
CCCc1cc(=O)oc2cc(C)cc(OCC(=O)O)c12 | 0 | -6 | 17 | 3 | -4 | 97* | 144* | 109*
COc1ccc(S(=O)(=O)CC(=O)c2cc3cccc(C)c3oc2=O)cc1 | -2 | 7 | 8 | 0 | 2 | 1 | · | ·
CCOC(=O)c1cnc(Cc2ccccc2)[nH]c1=O | -5 | 5 | 1 | 3 | 2 | 3 | · | ·
COC(=O)C1=CN(C(C)c2ccccc2)C=C(C(=O)OC)C1c1cc(OC)c(OC)c(OC)c1 (centres undefined) | 5 | 17 | 13 | 0 | -94 | 71* | 52* | 48*
Cc1cccc(C=Nc2ccc3c(c2)oc2ccccc23)c1O | 8 | 97 | 9 | -1 | 2 | 36* | 151* | 117*
O=c1c(-c2ccc(Br)cc2)coc2c(CN3CCCCC3)c(O)ccc12 | · | · | 2 | · | -2 | 31* | 7 | -3
Cc1cc(OCC(=O)NCCN2CCOCC2)c2c(C)c(C)c(=O)oc2c1 | 1 | 10 | 10 | -5 | -5 | 52* | -6 | -6
CCOC(=O)C(C)Sc1nc(-c2ccco2)cc(C(F)(F)F)c1C#N (centres undefined) | -5 | 23 | 3 | -2 | 9 | 29* | 124* | 95*
O=S(=O)(O)c1cccc2cccc(Nc3ccccc3)c12 | -1 | -9 | 31* | -1 | -17 | 95* | + | +
COc1ccccc1C(=O)Nc1ccccc1SC(=O)c1ccccc1OC | -4 | 5 | -4 | 1 | -2 | 0 | · | ·
CN(Cc1nc2ccccc2c(=O)[nH]1)C(=O)c1ccc(S(=O)(=O)N(C)C)cc1 | -6 | -10 | -11 | 2 | 1 | -1 | · | ·
CCCOc1ccc2cc(C(=O)NCc3ccccc3)c(=O)oc2c1 | -4 | 2 | 8 | -2 | -1 | 44* | 50* | 39*
C=CCNC(=S)N/N=C/c1ccc(C)c([N+](=O)[O-])c1 | 8 | -4 | 20 | -1 | · | -2 | · | ·
O=C(Nc1ccc(Cl)cc1)c1cc2c(cc1O)[nH]c1ccccc12 | 30 | 100 | 15 | 0 | 17 | 107* | 83* | 71*
O=c1[nH]cccc1-c1nc2cc(Cl)ccc2n1Cc1ccccc1 | -5 | -2 | 1 | 0 | -1 | 77* | 5 | -2
COc1ccc(C(=O)COC(=O)Cn2[nH]c(=O)c3ccccc3c2=O)c(OC)c1 | -3 | -6 | 14 | 3 | -2 | -1 | · | ·
Cc1ccc(C(=O)c2ccccc2C(=O)Nc2ccccc2)cc1 | -3 | 1 | 3 | 0 | 5 | -1 | · | ·
CCOC(=O)C(C)Oc1ccc2c(CC)cc(=O)oc2c1C (centres undefined) | 4 | 97 | 2 | 3 | 6 | 31* | 74* | 72*
SMILES | Rv3671c protease | Mtb betalactam | GDH-TPI counter-1 | Mtb UGM inh | RecA splice inh | FBA Mtb inh | Mtb FBA inh conf | GDH-TPI counter-2
O=C(O)c1ccc2c(c1)-c1nc3ccccc3n1C2=O | -2 | 8 | -1 | 5 | 3 | 51* | 44* | 36*
Cn1c(=O)c2cc(NC(=S)NC3CCCCC3)ccc2n1-c1ccccc1 | · | · | 1 | · | · | 42* | 76* | 81*
N=c1c(C(=O)NC2CCCCC2)cc2c(=O)n3ccccc3nc2n1Cc1ccc(F)cc1 | -1 | 97 | 4 | 3 | -173 | 40* | 70* | 51*
COc1ccc(-c2ccc(-c3noc(C(C)C)n3)c(OC)n2)cc1 | -6 | 99 | 25 | 0 | 8 | 108* | 135* | 107*
Cc1ccc2cc3cc(C(=O)NCCCN4CC(C)CC(C)C4)oc3nc2c1 (centres undefined) | -9 | 4 | 14 | 0 | -7 | 85* | 56* | 36*
CCCCc1nc(N2CCOCC2)c(C#N)c2c1COC(C)(C)C2 | -9 | 17 | 6 | -1 | 7 | 35* | -3 | -6
CCC(=O)Nc1c(C#N)c2nc3ccccc3nc2n1C1CCCCC1 | -8 | 2 | -10 | -1 | 7 | 11 | · | ·
CCc1cc2c(CN(C)Cc3ccccc3F)cc(=O)oc2cc1O | -18 | -2 | 6 | 0 | -103 | 58* | + | +
COc1ccc(NS(=O)(=O)NC(=O)c2c[nH]c3ccccc23)cc1 | -6 | ? | 1 | -1 | -1 | 0 | · | ·
COc1cccc(-c2nn(C)c3sc(C(=O)NCCCN(C)Cc4ccccc4)cc23)c1 | -2 | 7 | -1 | -2 | 1 | 43* | 112* | 103*
O=c1[nH][nH]c(-c2ccccc2O)c1C(C[N+](=O)[O-])c1ccc(Br)cc1 (centres undefined) | -7 | 100 | 0 | -1 | 14 | -1 | · | ·
Cc1cccn2c(=O)c(/C=C(\C#N)C(=O)NCc3ccco3)c(N3CCOCC3)nc12 | 4 | -3 | 9 | 4 | -1 | 14 | · | ·
N#Cc1nc(-c2ccc(Cl)cc2)oc1NCc1cccc2c1OCO2 | -5 | 0 | -4 | -2 | 0 | 27* | 110* | 89*
CC(C)c1cc(NCCCN2CCOCC2)n2c(nc3ccccc32)c1C#N | -14 | 1 | 6 | 0 | -40 | 51* | 169* | 129*
CN(C(=O)CN1CCN(c2cc(-c3cccc4oc5ccccc5c34)ncn2)CC1)c1ccccc1 | · | · | 0 | · | · | -3 | · | ·
Cc1cccc(C(=O)N2CCCC(N3CCN(Cc4ccc5c(c4)OCO5)CC3)C2)n1 (centres undefined) | 0 | 3 | 9 | 3 | -3 | 3 | · | ·
Cc1nn(-c2ccccn2)c2nc(-c3cccs3)cc(C(=O)N3CCOCC3)c12 | 0 | -3 | 31* | 2 | 1 | 105* | 59* | 59*
